Data as given in PubChem BioAssay (NCI).
About 79,000 compounds went through this panel and 15% of them were active in at least one assay; those are over-represented in the sample as a whole. Values without a mark were called inactive. Activity calls are given as the source filed them. Rule as the data show it: active = growth inhibition above about 70%; inactive = the rest.

Assay: NCI Yeast Anticancer Drug Screen. Data for the mlh1 rad18 strain (AID 175)
Conditions: S. cerevisiae mlh1 rad18 strain growth inhibition, stronger effect = higher value
Protocol: Growth inhibition of yeast strains with defined genetic alterations is measured as a screen for potential anti-cancer activity. Selected strains with alterations in DNA damage repair or cell cycle control were exposed to compounds and growth inhibition was measured relative to vehicle treated controls. The strain used in this assay is mlh1 rad18

[1] = at 5.0 µM (retest, dose inferred, filed as 0.5)
[2] = at 50.0 µM (retest, dose inferred, filed as 5.0)

Structure (SMILES)	growth inhibition [1]	growth inhibition [2]	growth inhibition (at 50.0 µM)
CC(=O)OCc1cc(=O)n(C)c2c3c4c(cc12)c(C)cc(=O)n4CO3	91% (active)	99% (active)	89.9% (active)
CC(C)SC(=S)Nc1cc(C(F)(F)F)ccc1Cl	0%	97% (active)	99.5% (active)
CCC(=O)NC1=CCC(C(C)(C)C)CC1 (configuration not stated)	0%	-1%	-5.45%
Cc1cc(=O)c2c(ccc3cc4ccccc4cc32)[nH]1	14%	49%	59.1%
O=c1cccccc1[O-].O=c1cccccc1[O-].O=c1cccccc1[O-].[Dy+3]	10%	10%	92% (active)
CN1C(C)(C)CC(O)(C#N)CC1(C)C	12%	99% (active)	99.4% (active)
CN(C)c1ccc(/C=C/c2ccnc3ccccc23)cc1Cl	-3%	95% (active)	5.25%
CCOC(=O)/C(=C\c1ccc(C)cc1)C(C)=O	22%	96% (active)	90.7% (active)
FC(F)(F)c1nc(SCc2ccc(Cl)cc2)n[nH]1	-3%	13%	-17.8%
C=C1CC2(CCOc3ccccc32)OC1=O (configuration not stated)	17%	89% (active)	91% (active)
CCN(CC)C(=O)N1CCN(c2cccc(Cl)c2)CC1	2%	76% (active)	90.6% (active)
COc1ccc(CCCCI)cc1	16%	98% (active)	96.9% (active)
CC(C)N(C(=O)C12C3C4C5(C#N)C3C1(C#N)C5C42I)C(C)C (configuration not stated)	11%	11%	46.4%
CC(C)[CH2][Ge]([Cl])([Cl])[Cl]	1%	1%	99% (active)
